Screening results: PubChem, National Center for Advancing Translational Sciences (NCATS)
This is a sample that favours compounds with a hit; in the whole collection about 22% have one here.
CHX counter: Cycloheximide Counterscreen for Small Molecule Inhibitors of Shiga Toxin. cell reporter, cycloheximide protein synthesis inhibition counterscreen. max response, %. actives 12% (n = 300,000); in the data active = max response mostly above about 13%, no sharp cut-off; inactive = mostly below about 14%; note: read at 38.3 µM for the half of the compounds with a filed dose; 0% is about no effect
Pf growth 48h: Primary qHTS for delayed death inhibitors of the malarial parasite plastid, 48 hour incubation. P. falciparum luciferase growth in erythrocytes, 48 h. Potency, µM (top dose mostly 28.7 µM), for the others: top-dose activity change, negative = inhibition, usual class: inhibitors. actives 5.9% (n = 310,000). AID 504832, 2011; note: potency is the fitted concentration of half-maximal effect; % is set by controls: 0 for no effect and ±100 for the full control effect
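Firefly luciferase activity from engineered P. falciparum reports growth; inhibitors lower the luminescent signal. Cultures contained 2% hematocrit erythrocytes at 0.1% final parasitemia.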
LmPK inh: qHTS Assay for Inhibitors of Leishmania Mexicana Pyruvate Kinase (LmPK) | Q27686 | purified LmPK, Kinase-Glo ATP luminescence, 1 h | Potency, µM (top dose mostly 57.5 µM), for the others: at the top dose activity change, negative = inhibition, most hits filed as inhibitors | actives 0.37% (n = 290,000) | AID 1721, 2009; note: potency is the fitted concentration of half-maximal effect; % is set by controls: 0 for no effect and ±100 for the full control effect
Target sequence (Q27686 whole entry, looked up): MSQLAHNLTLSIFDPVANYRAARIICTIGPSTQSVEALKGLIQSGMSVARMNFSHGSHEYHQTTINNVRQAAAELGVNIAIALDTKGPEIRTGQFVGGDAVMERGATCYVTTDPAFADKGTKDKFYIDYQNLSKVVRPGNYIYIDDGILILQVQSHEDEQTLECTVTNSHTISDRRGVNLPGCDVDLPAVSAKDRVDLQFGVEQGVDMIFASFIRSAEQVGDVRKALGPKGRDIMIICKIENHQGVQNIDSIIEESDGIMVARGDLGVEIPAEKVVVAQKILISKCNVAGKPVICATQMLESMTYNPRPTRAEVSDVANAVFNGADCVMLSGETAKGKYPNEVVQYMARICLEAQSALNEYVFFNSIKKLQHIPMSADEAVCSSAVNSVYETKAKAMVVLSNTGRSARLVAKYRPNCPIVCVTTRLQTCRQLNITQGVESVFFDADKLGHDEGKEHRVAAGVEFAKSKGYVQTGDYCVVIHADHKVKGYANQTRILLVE
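qHTS format; LmPK 0.1 nM; substrates PEP 0.5 mM and ADP 0.1 mM. One-hour room-temperature incubation, then coupled luciferase luminescence; 0.5 nM enzyme wells mark activation.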
Shiga toxin inh: A qHTS for Small Molecule Inhibitors of Shiga Toxin | Vero cells, Shiga toxin protein synthesis inhibition reporter | inhibition, % at 38.7 µM | actives 9.2% (n = 290,000); in the data active = inhibition mostly above about 28%, no sharp cut-off; inactive = mostly below about 43%; note: 0% is about no effect
Pf growth 96h: Primary qHTS for delayed death inhibitors of the malarial parasite plastid, 96 hour incubation | P. falciparum luciferase reporter growth, 96 h | Potency, µM (series often up to 28.7 µM), for the others: top-dose activity change, negative = inhibition, actives largely listed as inhibitors | actives 6.9% (n = 320,000) | AID 504834, 2011; note: potency is the fitted concentration of half-maximal effect; % is set by controls: 0 for no effect and ±100 for the full control effect
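Parasite growth measured via integrated firefly luciferase reporter in P. falciparum. Infected erythrocytes at 2% hematocrit, 0.05% parasitemia final were treated 96 hours at 37 C under 5% CO2, and luminescence was read.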
* marks the source's active call; other numbers are inactive results; i = inactive; ? = inconclusive; . = no result shown. Unless noted, calls come from the whole dose curve; as a rule, active = well fitted inhibition curve with a large enough effect; inconclusive = small, poorly fitted or top-dose-only effect, or another doubt; inactive = no such curve, though single readings can be large or run the other way.

SMILES | CHX counter | Pf growth 48h | LmPK inh | Shiga toxin inh | Pf growth 96h
Cc1cc(C(=O)Nc2cccc(O)c2)c(C)o1 | 18 | 29% | -8% | 15 | 18%
CCN(CC(=O)Nc1c(F)cccc1F)C(=O)CN(C)S(=O)(=O)c1ccc(F)cc1 | . | ? | . | . | 26%
CC(=O)c1ccc(NC(=O)CN(C)CC(=O)Nc2cccc(F)c2)cc1 | 3 | -5% | 1% | -2 | -29%
COc1cccc(C2=CC(c3cccs3)n3nnnc3N2)c1 (stereo not drawn) | 41* | . | 5% | 48* | 1%
CCn1cc([N+](=O)[O-])c(C(=O)N2CCCCCC2)n1 | -1 | 10% | -3% | 12 | 17%
Cc1cc2ncn(/N=C/c3ccc([N+](=O)[O-])o3)c2cc1C | -3 | ? | 1% | 17 | 4.7µM*
Cc1cccc(C)c1NS(=O)(=O)c1c(C(=O)N2CCCCC2)c(C)n(C)c1C | -1 | -5% | 6% | -16 | 25%
COc1cc2c(cc1OC)C(C)N(C(=O)Nc1ccc(F)cc1)CC2 (stereo not drawn) | 0 | -21% | 7% | -24 | -23%
CCOC(=O)/C(=C/Nc1ccc(F)cc1)[N+](=O)[O-] | -1 | 3% | -5% | -2 | 28%
CC(=O)Nc1cccc(C(=O)Nc2cccc3ncccc23)c1 | -3 | 35% | 2% | -6 | 70%
CCOc1ccccc1N(CC(=O)Nc1cccnc1)S(=O)(=O)c1ccc(C)cc1 | 50* | ? | -4% | 160* | 38%
CN1CCC(NC(=O)Nc2ccc(Br)cc2)CC1 | 1 | ? | 2% | 29 | ?
COC(=O)c1cnn(-c2ccccc2)c1/C=N/NC(=S)Nc1ccc(Cl)cc1 | -1 | ? | 13% | -9 | -15%
CC(=O)Nc1cc(OC(C)=O)c2nonc2c1OC(C)=O | -2 | 10µM* | 15% | -18 | 5%
Cc1cc(C)n(C(=O)CNC(=O)c2ccc(C(C)(C)C)cc2)n1 | 34* | 17% | 2% | 24 | 24%
Cn1cccc1-c1nc2ccc(NC(=O)c3ccc([N+](=O)[O-])cc3)cc2[nH]1 | -2 | . | -1% | -17 | ?
CCOc1cccc(C(=O)Nc2ccc3c(c2)OCCO3)c1 | 36* | 252% | 2% | 37 | 182%
Cc1ccc(NC(=O)C2CC(=O)Nc3ncnn32)c(C)c1 (stereo not drawn) | -3 | -1% | -1% | -5 | 5%
CCOC(=O)CCCC(=O)N1CCOCCOCCN(C(=O)CCCC(=O)OCC)CCOCCOCC1 | 43* | 108% | 2% | 63* | ?
Cc1cc2cc(CCNC(=O)c3ccc(S(=O)(=O)N4CCOCC4)cc3)c(=O)[nH]c2cc1C | -1 | ? | 8% | 24 | 8.3µM*
COc1ccc(C(=O)N/C(=C\c2cn(S(=O)(=O)N(C)C)c3ccccc23)C(=O)NCCN2CCOCC2)cc1 | -1 | -27% | 2% | -4 | 6%
C#CCNC(=O)C1=C[C@@H](C2CCCCC2)C[C@@H](OCCCCO)O1 | 15* | ? | 10% | 26 | ?
CCCCCCCOC(=O)C[N+](C)(C)CCOC1CC2CCC1(C)C2(C)C (stereo not drawn) | -2 | 1.9µM* | 5% | 0 | 13µM*
COc1ccc(NC(=O)Nc2cc3oc4ccccc4c3cc2OC)cc1 | 10 | 7% | 0% | -18 | ?
CS(=O)(=O)N1CCC(C(=O)Nc2cc(Cl)c(Cl)cc2Cl)CC1 | 5 | -9% | 0% | -20 | 2.1µM*
SMILES | CHX counter | Pf growth 48h | LmPK inh | Shiga toxin inh | Pf growth 96h
CCC(Cc1ccccc1)NC(=O)CSc1ccsc1[N+](=O)[O-] (stereo not drawn) | -2 | -17% | 11% | 9 | -10%
CCN(CC)CCN(C(=O)Cn1nnc(-c2ccc(OC)c(OC)c2)n1)C(C(=O)NC1CCCC1)c1ccc(F)cc1 (stereo not drawn) | -4 | . | -3% | -13 | -23%
COc1ccc(NS(=O)(=O)c2cn(C)cn2)cc1Cl | 7 | 33% | 2% | -7 | ?
CCOC(=O)[C@@H](N)CS | . | -13% | . | . | -5%
CCOC(=O)c1ccc(Oc2cn[nH]c2-c2ccc(OCC(=O)NN)cc2O)cc1 | -1 | ? | -2% | 2 | ?
COc1nc(N)nc(NC23CC4CC(CC(C4)C2)C3)n1 | 15* | ? | -3% | 21* | 17%
O=C(c1ccc2oc(Cc3ccc(Cl)cc3)nc2c1)N1CCCCC1CCO (stereo not drawn) | 17 | -16% | -4% | 13 | ?
Cc1ccccc1NC(=O)N1CCC(C(=O)c2ccc(F)cc2)CC1 | -2 | 4% | 1% | 25 | ?
CCC(O)C1CCN(C(=O)c2ccc(OC3CCN(Cc4ccccn4)CC3)cc2)CC1 (stereo not drawn) | 11 | ? | -5% | -7 | -2%
CC(=O)NNC(=S)NC(=O)c1ccccc1 | 1 | ? | 8% | 10 | -24%
C/C(=N\NC(=O)c1csc(C)c1C)c1ccc(C)s1 | 38* | 93% | -3% | 38* | -15%
O=C(Cc1ccc(F)cc1)NCCS(=O)(=O)N1CCN(c2cccc(Cl)c2)CC1 | . | 6% | . | . | -19%
O=C(Nc1ccccc1C(=O)N/N=C/c1ccncc1)c1ccccc1 | 22 | 423% | 25µM* | 17 | ?
CC(/C=C/c1ccco1)=N/NC(=O)Cc1cccs1 | 14* | 20% | -1% | -30 | 12%
CCN(Cc1ccccc1)c1ccc(/C=N/NC(=S)NC(C)C)cc1 | 1 | 0% | 4% | -11 | 4%
CCC(=O)n1nc(-c2ccc(OC)cc2)nc1NCc1cccs1 | -4 | 44% | 7% | 5 | -27%
O=C(O)c1cccc(CN2C(=O)SC(Nc3ccccc3)C2=O)c1 (stereo not drawn) | 17* | 11% | 0% | 17 | 27%
Cc1ccc2c(c1)COc1c3ccc(C(=O)N4CCCCC4)cc3nn1-2 | 34* | 159% | -25% | 64 | 0%
COc1cc(/C=N/NC(=O)c2nnn(-c3nonc3N)c2C(C)C)ccc1OCc1ccccc1 | 13 | ? | 4% | 29 | 9.3µM*
O=C(c1cc(-c2ccccc2)on1)N1CCC2(CC1)OCCO2 | 32* | 61% | -13% | 79* | 20%
O=S(=O)(c1c(F)cccc1F)N1CCCC2CCCCC21 (stereo not drawn) | . | ? | . | . | -30%
O=C(NC(=O)N1CCCC1)c1csnn1 | -2 | 12% | 3% | 16 | 9%
Cc1cc(C(=O)C(C)OC(=O)c2ccc(NC(=O)CC#N)cc2)c(C)n1-c1ccccc1 (stereo not drawn) | . | 13µM* | . | . | 8.3µM*
CC(=O)c1cc(C#N)c(SCc2ccccc2)nc1C | 32* | . | -3% | 31 | 212%
Cc1ccc(NC2CCCN(C(=O)c3ccc4[nH]ccc4c3)C2)cc1C (stereo not drawn) | -1 | ? | 1% | -11 | 13µM*
